Source: PubChem BioAssay (Tox21)
Where “and” joins values, the source holds several entries; their conditions need not be identical. Equal entries are not always repeated. Records with an inconclusive call do not appear. Entries that show only a call come without a potency. The source holds several records for some structures; these can differ, active in one and inactive in another. Calls of active or inactive are those of the source. Unless noted, calls follow the shape of the dose curve; as a rule, active = well fitted curve in the direction sought with a large enough effect in the repeat runs; inconclusive = weak or mixed curves; inactive = no such curve, though single readings can be large; an effect the other way counts as inactive or inconclusive.

Key:
[1] = qHTS assay to identify small molecule antagonists of the sonic hedgehog signaling (Shh) pathway (AID 1259369; calls by dose curve; also: nearly all actives have a fitted effect of over 45% in size; also: potency is read from the fitted curve at half-maximal effect)
In short: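 Read-out is luminescence from a firefly luciferase gene controlled by the Gli1 response element, in 3T3Gli1-Luc cells pre-incubated 4hr then exposed to compounds and conditioned medium for 24hr.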

[2] = qHTS assay to identify small molecule agonists of the androgen receptor (AR) signaling pathway in the presence of an antagonist - cell viability counter screen (AID 1259379); also: nearly all actives have a fitted effect of over 25% in size; also: potency is read from the fitted curve at half-maximal effect
In short: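 Each compound was tested at 15 concentrations on MDA-kb2 cells in the presence of 3.0uM nilutamide. Viability was measured by CellTiter-Fluor fluorescence after a 16 hr incubation at 37C in a CO2-free atmosphere.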

[3] = qHTS assay to identify small molecule agonists of the estrogen receptor beta (ER-beta) signaling pathway - cell viability counter screen (AID 1259380); also: nearly all actives have a fitted effect of over 30% in size; also: potency is read from the fitted curve at half-maximal effect
In short: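 Compounds dissolved in DMSO were pin-transferred onto ER-beta-UAS-bla HEK293T cells that had settled 6 hr, and exposure ran 16 hr at 37C. Following the reporter read, CellTiter-Glo luminescence after 30 min at room temperature indicated cytotoxicity.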

[4] = qHTS assay to identify small molecule antagonists of the estrogen receptor beta (ER-beta) signaling pathway - cell viability counter screen (AID 1259382); also: nearly all actives have a fitted effect of over 55% in size; also: potency is read from the fitted curve at half-maximal effect
In short: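 CellTiter-Glo ATP luminescence measured after the LiveBLAzer read in the same wells; ER-beta-UAS-bla HEK293T cells, 16 hr compound treatment with 1nM 17-beta-estradiol agonist at 37C, 5% CO2.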

[5] = molecular target: Estrogen receptor (Homo sapiens) (UniProt P03372); assay: qHTS assay to identify small molecule agonists of the estrogen receptor alpha (ER-alpha) signaling pathway in the presence of an antagonist (AID 1259383; calls by dose curve; also: top concentration of the series differs between compounds; nearly all actives have a fitted effect of over 15% in size)
In short: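 Luminescent ERE-luciferase reporter, VM7Luc4E2 cells (endogenous ER-alpha); 10.0nM ICI-182,780 final; 15-point compound titration; 22hr at 37C; ONE-Glo, 30min RT.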

[6] = qHTS assay to identify small molecule agonists or antagonists of the thyroid stimulating hormone receptor (TSHR) signaling pathway - wild type cell line counter screen (AID 1259384; calls by dose curve)
In short: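 Wild-type HEK293 cells were plated 18 h at 37 C/5% CO2, pin-dosed with compound plus Ro20-1724 medium, held 30 min at room temperature, then given cAMP-d2 and anti-cAMP-cryptate; fluorescence was read after 1 h. Fifteen concentrations, triplicate.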

[7] = molecular target: Thyrotropin receptor (Homo sapiens) (UniProt P16473); assay: qHTS assay to identify small molecule antagonists of the thyroid stimulating hormone receptor (TSHR) signaling pathway (AID 1259385; calls by dose curve; also: nearly all actives have a fitted effect of over 20% in size)
In short: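 TSHR-HEK293 cells were plated and held 18 h at 37C/5% CO2, then given compound plus Ro20-1724 and stimulated with TSH at 1.5 ng/mL final. After 30 min at room temperature, cAMP was detected with cAMP-d2/anti-cAMP-cryptate (1 h) by fluorescence.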

[8] = qHTS assay to identify small molecule agonists of the estrogen receptor alpha (ER-alpha) signaling pathway in the presence of an antagonist - cell viability counter screen (AID 1259386);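 also: series mostly up to about 92 µM; cells exposed to compounds for 22 h at 37 °C before the viability read; nearly all actives have a fitted effect of over 30% in size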
In short: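 Using estrogen-depleted VM7Luc4E2 cells, the 15-concentration compound series was applied together with 10.0nM ICI-182,780 and incubated 22hr at 37C/5% CO2. Cell viability was then scored by CellTiter-Fluor.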

[9] = molecular target: Progesterone receptor (Homo sapiens) (UniProt P06401); assay: qHTS assay to identify small molecule agonists of the progesterone receptor (PR) signaling pathway (AID 1346784; calls by dose curve; also: nearly all actives have a fitted effect of over 30% in size)
In short: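 Agonist qHTS: compounds pinned onto 3,000 PR-UAS-bla HEK 293T cells per well in charcoal-stripped serum medium, 16hr at 37C, then beta-lactamase activity measured by LiveBLAzer FRET fluorescence after 2 hours at room temperature.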

[10] = molecular target: Progesterone receptor (Homo sapiens) (UniProt P06401); assay: qHTS assay to identify small molecule antagonists of the progesterone receptor (PR) signaling pathway (AID 1346795; active = well fitted inhibition curve with a large enough effect in the signal ratio in the repeat runs, not every such curve was filed as active; the % refers to the signal ratio; also: potency is read from the fitted curve at half-maximal effect)
In short: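 Antagonist mode with agonist R5020 at 1 nM final and 16 hr incubation at 37C. Reporter was beta-lactamase driven by UAS in HEK293T (PR-UAS-bla), 2% charcoal-stripped serum; signal from LiveBLAzer FRET substrate, 2 hr at room temperature.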

[11] = qHTS assay to identify small molecule antagonists of the progesterone receptor (PR) signaling pathway - cell viability counter screen (AID 1346798); also: nearly all actives have a fitted effect of over 50% in size; also: potency is read from the fitted curve at half-maximal effect
In short: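 Cytotoxicity read as CellTiter-Glo luminescence (30 min, room temperature) in the same wells as the beta-lactamase readout. HEK293T PR-UAS-bla cells in charcoal-stripped 2% FBS received compound and R5020, then 16 h at 37C, 5% CO2.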

[12] = qHTS assay to identify small molecule agonists of the progesterone receptor (PR) signaling pathway - cell viability counter screen (AID 1346799; calls by dose curve; also: nearly all actives have a fitted effect of over 45% in size; also: potency is read from the fitted curve at half-maximal effect)
In short: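 Cytotoxicity measured by CellTiter-Glo luminescence (30 min, RT) in the same wells as the PR beta-lactamase agonist read. Those HEK293T cells had 16 h compound treatment at 37 C in 2% charcoal-stripped FBS medium.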

[13] = qHTS assay to identify small molecule antagonists of the TGF-beta/Smad signaling pathway - cell viability counter screen (AID 1346824); also: nearly all actives have a fitted effect of over 50% in size
In short: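 SBE-bla HEK 293T cells were plated overnight at 37 C, then given compounds in DMSO plus TGF-beta1 (added as 0.25 ng/mL solution) for 5 hr. After the bla read, CellTiter-Glo was added to the same wells and luminescence read after 30 min at room temperature.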

[14] = qHTS assay to identify small molecule agonists of the TGF-beta/Smad signaling pathway - cell viability counter screen (AID 1346829); also: top concentration of the series differs between compounds; nearly all actives have a fitted effect of over 45% in size
In short: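 Luminescence from CellTiter-Glo, read after a 30 min room-temperature incubation, gives cell viability of SBE-bla HEK 293T cells treated 5 hr with compounds at 37 C.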

[15] = qHTS assay to identify small molecule agonists of the TGF-beta/Smad signaling pathway (AID 1346859; active = well fitted activation curve with a large enough effect in the signal ratio in the repeat runs, not every such curve was filed as active; the % refers to the signal ratio; also: series mostly up to about 77 µM)
In short: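 Fluorescence (ex 405 nm; em 460 and 530 nm) was read 2 h after LiveBLAzer FRET substrate at RT. The preceding compound treatment of overnight-plated SBE-bla HEK293T cells lasted 5 h at 37 C.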

[16] = molecular target: Thyrotropin-releasing hormone receptor (Homo sapiens) (UniProt P34981); assay: qHTS assay to identify small molecule antagonists of the thyrotropin-releasing hormone receptor (TRHR) signaling pathway (AID 1346877; active = well fitted inhibition curve with a large enough effect in the repeat runs, not every such curve was filed as active; also: series mostly up to about 51 µM)
In short: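 Calcium signal in dye-loaded TRHR/HEK293 cells; compounds added 5 min before TRH (1 nM final); fluorescence monitored 3 min at 1 s steps.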

[17] = molecular target: Thyrotropin-releasing hormone receptor (Homo sapiens) (UniProt P34981); assay: qHTS assay to identify small molecule agonists of the thyrotropin-releasing hormone receptor (TRHR) signaling pathway (AID 1346891; calls by dose curve; also: series mostly up to about 58 µM)
In short: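 Agonist-mode intracellular calcium readout: kinetic fluorescence over 3 min at 1 s intervals after compound addition to TRHR-HEK293 cells (18 h seeded, 2 h dye-loaded at 37 C). Fifteen concentrations, triplicates.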

[18] = molecular target: Estrogen receptor beta (Homo sapiens) (UniProt Q92731); assay: qHTS assay to identify small molecule agonists of the estrogen receptor beta (ER-beta) signaling pathway (AID 1259377; active = well fitted activation curve with a large enough effect in the signal ratio in the repeat runs, not every such curve was filed as active; the % refers to the signal ratio)
In short: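 Ratiometric beta-lactamase FRET read-out came after 2 h substrate loading at room temperature. It followed 16 h compound treatment at 37C of GripTite HEK293T cells carrying a UAS-bla reporter, plated in 2% charcoal-stripped FBS medium.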

[19] = molecular target: Estrogen receptor beta (Homo sapiens) (UniProt Q92731); assay: qHTS assay to identify small molecule antagonists of the estrogen receptor beta (ER-beta) signaling pathway (AID 1259378; active = well fitted inhibition curve with a large enough effect in the signal ratio in the repeat runs, not every such curve was filed as active; the % refers to the signal ratio)
In short: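 ER-beta-UAS-bla HEK293T (GripTite) cells in 2% charcoal-stripped FBS medium were preincubated 6 hr at 37C, dosed with compound, then stimulated with 1 nM E2 (final) for 16 hr; beta-lactamase reporter read by B/G FRET fluorescence after 2 hr substrate loading.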

Chain of Estrogen receptor (Homo sapiens) (P03372 whole entry, looked up): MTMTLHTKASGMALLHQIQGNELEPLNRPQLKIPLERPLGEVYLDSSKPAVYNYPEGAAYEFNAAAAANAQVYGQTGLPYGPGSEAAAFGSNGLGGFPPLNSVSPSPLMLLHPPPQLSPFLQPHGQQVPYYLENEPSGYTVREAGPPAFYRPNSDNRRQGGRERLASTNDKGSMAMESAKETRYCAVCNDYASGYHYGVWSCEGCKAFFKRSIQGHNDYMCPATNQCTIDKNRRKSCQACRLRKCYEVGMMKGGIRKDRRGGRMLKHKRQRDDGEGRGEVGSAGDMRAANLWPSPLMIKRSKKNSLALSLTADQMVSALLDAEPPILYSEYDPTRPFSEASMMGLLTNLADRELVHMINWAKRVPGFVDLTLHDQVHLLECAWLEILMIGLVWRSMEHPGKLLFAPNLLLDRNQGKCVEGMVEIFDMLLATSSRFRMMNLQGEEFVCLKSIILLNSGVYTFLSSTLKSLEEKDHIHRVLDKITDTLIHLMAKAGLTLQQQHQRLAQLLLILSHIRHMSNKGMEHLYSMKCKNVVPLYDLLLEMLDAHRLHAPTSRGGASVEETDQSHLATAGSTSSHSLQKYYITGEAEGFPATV
Chain of Progesterone receptor (Homo sapiens) (P06401 whole entry, looked up): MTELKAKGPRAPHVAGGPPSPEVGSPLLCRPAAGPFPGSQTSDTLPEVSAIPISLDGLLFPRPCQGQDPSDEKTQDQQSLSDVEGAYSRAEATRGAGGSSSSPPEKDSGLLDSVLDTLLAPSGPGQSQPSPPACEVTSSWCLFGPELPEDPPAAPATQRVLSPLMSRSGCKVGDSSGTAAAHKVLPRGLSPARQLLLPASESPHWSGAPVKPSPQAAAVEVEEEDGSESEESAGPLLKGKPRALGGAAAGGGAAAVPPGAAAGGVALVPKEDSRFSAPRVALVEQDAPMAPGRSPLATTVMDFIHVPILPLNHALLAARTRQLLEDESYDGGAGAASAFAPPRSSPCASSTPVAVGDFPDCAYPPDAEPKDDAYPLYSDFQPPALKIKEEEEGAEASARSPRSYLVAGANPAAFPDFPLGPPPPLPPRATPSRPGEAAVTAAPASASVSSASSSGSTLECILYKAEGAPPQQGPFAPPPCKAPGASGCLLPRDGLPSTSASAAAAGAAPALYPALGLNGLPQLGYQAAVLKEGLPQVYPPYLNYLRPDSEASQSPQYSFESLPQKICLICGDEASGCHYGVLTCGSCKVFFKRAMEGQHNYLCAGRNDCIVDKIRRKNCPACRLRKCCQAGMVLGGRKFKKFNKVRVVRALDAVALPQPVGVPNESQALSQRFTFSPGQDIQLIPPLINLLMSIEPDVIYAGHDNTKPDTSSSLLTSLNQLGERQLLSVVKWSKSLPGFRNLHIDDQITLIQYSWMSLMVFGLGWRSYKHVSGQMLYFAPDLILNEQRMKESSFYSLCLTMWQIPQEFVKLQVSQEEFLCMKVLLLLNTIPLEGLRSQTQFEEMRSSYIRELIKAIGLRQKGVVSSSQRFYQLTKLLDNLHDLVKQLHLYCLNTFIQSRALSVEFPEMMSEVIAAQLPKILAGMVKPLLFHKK
Chain of Thyrotropin-releasing hormone receptor (Homo sapiens) (P34981 whole entry, looked up): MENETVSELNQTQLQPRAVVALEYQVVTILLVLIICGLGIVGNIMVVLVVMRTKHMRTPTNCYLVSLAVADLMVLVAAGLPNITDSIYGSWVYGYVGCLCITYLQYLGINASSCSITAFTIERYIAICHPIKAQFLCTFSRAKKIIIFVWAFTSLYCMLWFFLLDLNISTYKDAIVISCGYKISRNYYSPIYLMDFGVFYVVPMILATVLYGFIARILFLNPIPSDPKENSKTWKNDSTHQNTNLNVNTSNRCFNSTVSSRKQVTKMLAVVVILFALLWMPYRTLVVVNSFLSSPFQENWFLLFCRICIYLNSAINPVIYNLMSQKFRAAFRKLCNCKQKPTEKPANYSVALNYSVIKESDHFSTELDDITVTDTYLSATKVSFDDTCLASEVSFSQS
Chain of Estrogen receptor beta (Homo sapiens) (Q92731 whole entry, looked up): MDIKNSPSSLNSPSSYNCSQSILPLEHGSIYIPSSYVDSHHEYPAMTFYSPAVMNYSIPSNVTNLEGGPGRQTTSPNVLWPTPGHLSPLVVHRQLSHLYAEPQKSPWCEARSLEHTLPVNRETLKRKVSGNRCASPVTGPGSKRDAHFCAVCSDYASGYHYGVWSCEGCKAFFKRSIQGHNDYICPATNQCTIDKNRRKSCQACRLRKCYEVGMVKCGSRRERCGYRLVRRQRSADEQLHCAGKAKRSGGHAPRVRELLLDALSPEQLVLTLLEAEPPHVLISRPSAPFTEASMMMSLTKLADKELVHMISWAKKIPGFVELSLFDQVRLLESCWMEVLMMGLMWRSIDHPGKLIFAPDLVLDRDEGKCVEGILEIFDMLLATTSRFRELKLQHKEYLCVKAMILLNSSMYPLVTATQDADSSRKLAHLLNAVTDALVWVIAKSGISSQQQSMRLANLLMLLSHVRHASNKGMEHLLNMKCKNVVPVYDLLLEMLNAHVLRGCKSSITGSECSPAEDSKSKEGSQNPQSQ
Chain of Thyrotropin receptor (Homo sapiens) (P16473 whole entry, looked up): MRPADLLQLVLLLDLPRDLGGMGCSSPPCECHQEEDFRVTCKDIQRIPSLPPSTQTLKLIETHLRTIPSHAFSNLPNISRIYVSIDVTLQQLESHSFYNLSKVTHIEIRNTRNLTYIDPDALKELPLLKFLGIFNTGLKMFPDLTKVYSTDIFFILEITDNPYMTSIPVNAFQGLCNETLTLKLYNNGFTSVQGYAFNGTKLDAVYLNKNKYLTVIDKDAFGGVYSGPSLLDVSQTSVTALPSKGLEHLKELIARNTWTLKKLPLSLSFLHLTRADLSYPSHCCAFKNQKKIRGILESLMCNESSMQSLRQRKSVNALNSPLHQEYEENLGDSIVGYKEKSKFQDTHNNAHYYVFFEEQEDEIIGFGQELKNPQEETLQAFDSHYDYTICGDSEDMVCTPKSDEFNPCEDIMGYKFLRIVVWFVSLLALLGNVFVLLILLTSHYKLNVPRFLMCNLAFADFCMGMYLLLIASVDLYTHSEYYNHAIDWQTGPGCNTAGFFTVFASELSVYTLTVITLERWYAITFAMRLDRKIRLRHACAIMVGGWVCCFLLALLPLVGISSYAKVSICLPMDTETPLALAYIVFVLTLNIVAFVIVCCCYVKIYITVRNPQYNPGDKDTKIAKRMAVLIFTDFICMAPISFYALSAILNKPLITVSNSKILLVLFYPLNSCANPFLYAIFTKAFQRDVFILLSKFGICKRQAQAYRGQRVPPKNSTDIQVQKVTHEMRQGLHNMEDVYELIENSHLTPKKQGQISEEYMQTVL

SMILES | Potency [1] | Potency [2] | Potency [3] | Potency [4] | Potency [5] | Potency [6] | Potency [7] | Potency [8] | Potency [9] | Potency [10] | Potency [11] | Potency [12] | Potency [13] | Potency [14] | outcome [15] | Potency [16] | Potency [17] | Potency [18] | Potency [19]
CC(C)[N+](C)(CCOC(=O)C1c2ccccc2Oc2ccccc21)C(C)C | inactive | inactive | inactive | inactive | inactive | inactive | inactive | inactive | inactive | inactive | inactive | inactive | inactive | inactive | inactive | inactive | inactive |  | 
CC1(C)O[C@@H]2C[C@H]3[C@@H]4C[C@H](F)C5=CC(=O)C=C[C@]5(C)[C@@]4(F)[C@@H](O)C[C@]3(C)[C@]2(C(=O)CO)O1 | inactive | inactive | inactive | inactive | inactive | inactive | inactive | inactive |  | inactive | inactive |  | inactive |  | inactive | inactive | inactive |  | 
C=C[C@@]1(C)CC(=O)[C@]2(O)[C@@]3(C)[C@@H](O)CCC(C)(C)[C@@H]3[C@H](O)[C@H](OC(C)=O)[C@@]2(C)O1 | 2.4 nM (active) and 211 nM (active) | 48.6 µM (active) | 19.3 µM (active) and 11.9 µM (active) | 21.7 µM (active) and 15 µM (active) | inactive |  |  | inactive | inactive |  | 24.3 µM (active) and 15 µM (active) | 12.2 µM (active) and 16.8 µM (active) | inactive | inactive | inactive |  |  | inactive | 
Cc1ccc([N+](=O)[O-])c(C)c1 | inactive | inactive | 6.11 µM (active) and inactive | 8.63 µM (active) and inactive | inactive | inactive | inactive | inactive | inactive | inactive |  | 19.3 µM (active) and inactive | inactive | inactive | inactive |  | inactive |  | 
CCC(Cc1c(I)cc(I)c(N)c1I)C(=O)O (stereo not given) | inactive | inactive | 33.3 µM (active) | inactive | inactive | inactive | inactive | inactive | inactive | inactive | inactive | inactive | inactive | inactive | inactive |  | inactive |  | 
O=C(CCCN1CCC(O)(c2ccc(Cl)cc2)CC1)c1ccc(F)cc1 | inactive | 68.6 µM (active) and inactive | 21.7 µM (active) and 23.7 µM (active) |  |  | inactive | inactive | inactive |  |  | inactive | inactive | inactive | inactive | inactive | inactive | inactive | inactive | inactive
Cc1ccc(C(C)(C)C)c(O)c1 | inactive | inactive |  | inactive | inactive | inactive | inactive | inactive | inactive | inactive | inactive | inactive | inactive | inactive | inactive |  | inactive | inactive | inactive
CC1(C)NC(=O)N(c2ccc([N+](=O)[O-])c(C(F)(F)F)c2)C1=O | 15.4 µM (active) | inactive | inactive | inactive |  | inactive | inactive | inactive | inactive | 17.2 µM (active) and 11.9 µM (active) | inactive |  | inactive | inactive | inactive | inactive | inactive | inactive | inactive
C=CC(=O)OCCCC | inactive | inactive | inactive | inactive |  |  | inactive | inactive | inactive | inactive | inactive | inactive | inactive |  | inactive | inactive | inactive | inactive | inactive
OCCNCCO | inactive | inactive | inactive | inactive | inactive |  | inactive | inactive | inactive | inactive | inactive | inactive | inactive | inactive | inactive | inactive | inactive |  | 
CC(=O)Oc1c(C)c(C)c2c(c1C)CC[C@@](C)(CCC[C@H](C)CCC[C@H](C)CCCC(C)C)O2 | inactive | inactive | inactive | inactive | inactive |  | inactive | inactive | inactive | inactive | inactive | inactive | inactive | inactive | inactive | inactive | inactive |  | 
C=CCOC(=O)C(=C)C | inactive | inactive | inactive | inactive |  |  | inactive | inactive | inactive | inactive | inactive | inactive | inactive |  | inactive |  | inactive | inactive | inactive
CC(=O)Nc1ccc2c(c1)Cc1cc(NC(C)=O)ccc1-2 | inactive | inactive | inactive | inactive | inactive | inactive | inactive | inactive | inactive | inactive | inactive | inactive | inactive | inactive | inactive |  | inactive |  | 
C=CC(C)(O)CCC=C(C)C (stereo not given) | inactive | inactive | inactive | inactive |  |  | inactive | inactive | inactive | inactive | inactive | inactive | inactive | inactive | inactive | inactive | inactive | inactive | inactive
